PubChem BioAssay (EPA / NIEHS)
Records with an inconclusive call do not appear. The source made the active and inactive calls. The calls were made as follows: active = hit-call score of the fitted dose curve at least 0.9, where 1 is the maximum; inconclusive = response in the unintended direction; inactive = score below 0.9.

How the values were obtained:
[1] = TOX21_p53_BLA_p2_viability: Viability Assessment in the Tox21 HCT-116 p53 Agonism Beta-lactamase Assay, Phase 2 (AID 2283591);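 also: compound exposure lasted 16 h at 37 °C; actives lower the ATP signal meaning cytotoxicity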
Summary of the method: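 Cytotoxicity readout: CellTiter-Glo ATP luminescence, 30 min at room temperature, after the beta-lactamase read. Cells were HCT116 exposed 16 h at 37C to compounds pin-transferred at 217-fold dilution from DMSO stocks.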

[2] = molecular target: Cellular tumor antigen p53 (Homo sapiens) (UniProt P04637); assay: TOX21_p53_BLA_p2_ratio: Tox21 HCT-116 p53 Agonism Beta-lactamase Assay, Ratio, Phase 2 (AID 2283592)
Chain of Cellular tumor antigen p53 (Homo sapiens) (P04637 whole entry, looked up): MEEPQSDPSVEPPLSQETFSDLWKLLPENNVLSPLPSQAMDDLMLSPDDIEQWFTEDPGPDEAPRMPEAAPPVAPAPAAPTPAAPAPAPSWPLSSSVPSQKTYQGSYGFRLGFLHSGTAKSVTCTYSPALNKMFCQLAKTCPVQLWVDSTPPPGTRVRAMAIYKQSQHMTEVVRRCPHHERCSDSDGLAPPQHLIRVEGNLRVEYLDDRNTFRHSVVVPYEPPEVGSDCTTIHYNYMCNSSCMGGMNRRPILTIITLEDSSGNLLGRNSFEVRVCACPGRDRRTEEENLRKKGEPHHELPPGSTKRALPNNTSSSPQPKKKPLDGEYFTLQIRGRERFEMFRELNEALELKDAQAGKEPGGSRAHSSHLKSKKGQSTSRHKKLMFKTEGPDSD
Summary of the method: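 In this cell-based reporter format, HCT116 cells were dosed with chemicals delivered from DMSO by 217-fold dilution and incubated 16 h at 37C. Emission at 460 and 530 nm after 2 h CCF4-AM loading provided the ratio, fitted upward versus DMSO.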

[3] = molecular target: Cellular tumor antigen p53 (Homo sapiens) (UniProt P04637); assay: TOX21_p53_BLA_p3_ratio: Tox21 HCT-116 p53 Agonism Beta-lactamase Assay, Ratio, Phase 3 (AID 2283596)
Summary of the method: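 HCT116 p53-bla cells (4000/well) given compound in DMSO (217-fold dilution) after 5 h, incubated 16 h at 37C. CCF4-AM substrate 2 h at room temperature; 460/530 nm emission ratio, gain fitted against DMSO.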

[4] = molecular target: Cellular tumor antigen p53 (Homo sapiens) (UniProt P04637); assay: TOX21_p53_BLA_p5_ratio: Tox21 HCT-116 p53 Agonism Beta-lactamase Assay, Ratio, Phase 5 (AID 2283599)
Summary of the method: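 Beta-lactamase reporter ratio (blue 460 nm over green 530 nm, 405 nm excitation) after 2 h CCF4-AM loading, in HCT-116 cells exposed 16 h at 37 C to compounds pinned at 217-fold dilution. Increases relative to DMSO baseline scored.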

[5] = TOX21_p53_BLA_p5_viability: Viability Assessment in the Tox21 HCT-116 p53 Agonism Beta-lactamase Assay, Phase 5 (AID 2283600)
Summary of the method: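 Compounds, pinned from DMSO at 217-fold dilution, were left on the cells for 16 h. The viability endpoint was ATP content measured by CellTiter-Glo luminescence, where falling signal reflects cytotoxicity.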

[6] = molecular target: Cellular tumor antigen p53 (Homo sapiens) (UniProt P04637); assay: TOX21_p53_BLA_p4_ratio: Tox21 HCT-116 p53 Agonism Beta-lactamase Assay, Ratio, Phase 4 (AID 2283601)
Summary of the method: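 Signal is the blue/green (460nm/530nm) ratio of cleaved versus uncleaved CCF4-AM substrate, read after 2 h substrate loading. Cells were HCT116 carrying the p53-responsive beta-lactamase reporter, dosed 16 h at 37C, 5% CO2; CellTiter-Glo measured in parallel.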

Measured: outcome

NCCO/C=C/[C@H](N)C(=O)O
inactive: all assays above

N=C(N=C(N)N)N1CCOCC1
inactive: all assays above

O=C(O)CNC(=O)c1ccc([N+](=O)[O-])cc1
inactive: all assays above

CC[N+](C)(C)Cc1ccccc1Br
inactive: all assays above

CCOC(=O)c1c[nH]c2cc(OCC(C)C)c(OCC(C)C)cc2c1=O
inactive: all assays above

CN(C)CCn1nnnc1SCC1=C(C(=O)O)N2C(=O)[C@@H](NC(=O)Cc3csc(N)n3)[C@H]2SC1
inactive: all assays above
